Inconclusive results are not listed. Active and inactive are the calls of the source. Rule for the calls, unless noted: active = hit-call score of the fitted dose curve at least 0.9, where 1 is the maximum; inconclusive = response in the unintended direction; inactive = score below 0.9.
Molecular target: human Peroxisome Proliferator-activated Receptor alpha (PPARa), PPARA (gene 5465) (UniProt Q07869)
Assay: ATG_PPARa_TRANS: Attagene TRANS-FACTORIAL HepG2 Assay for human Peroxisome Proliferator-activated Receptor alpha (PPARa) (AID 2283001);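 for AC50: potency for gain of reporter signal over DMSO so agonist or activator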
Conditions: not given
Procedure, shortened: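 Reporter transcripts quantified by RT-PCR plus capillary electrophoresis after 24 h treatment, fitted upward relative to DMSO. Cells: human HepG2 transiently carrying multiple GAL4-UAS reporter units driven by NR-Gal4 chimeras.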

human Peroxisome Proliferator-activated Receptor alpha (PPARa), PPARA (gene 5465), sequence (Q07869 whole entry, looked up): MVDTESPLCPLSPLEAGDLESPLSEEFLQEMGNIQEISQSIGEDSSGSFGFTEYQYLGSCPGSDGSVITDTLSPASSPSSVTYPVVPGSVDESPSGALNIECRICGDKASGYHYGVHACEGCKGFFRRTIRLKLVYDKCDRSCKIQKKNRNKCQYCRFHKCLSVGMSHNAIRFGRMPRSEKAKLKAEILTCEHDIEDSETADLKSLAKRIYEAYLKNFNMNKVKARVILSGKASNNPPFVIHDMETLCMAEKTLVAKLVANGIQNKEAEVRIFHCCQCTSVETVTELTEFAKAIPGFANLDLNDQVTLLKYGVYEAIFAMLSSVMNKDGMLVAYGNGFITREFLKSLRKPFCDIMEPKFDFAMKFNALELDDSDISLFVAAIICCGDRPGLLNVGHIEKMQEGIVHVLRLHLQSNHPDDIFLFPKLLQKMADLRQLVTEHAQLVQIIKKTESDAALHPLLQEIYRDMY

| SMILES | outcome | AC50 |
| --- | --- | --- |
| CC1=Nc2ccc3ccccc3c2C1(C)C | inactive |  |
| O=C(O)CCCCCCCCCC(=O)O | inactive |  |
| CC(=O)Oc1ccc(C(C)=O)cc1 | inactive |  |
| CCOc1ccc(N)c([N+](=O)[O-])c1 | inactive |  |
| COC(=O)c1ccc2cc(C(=O)OC)ccc2c1 | inactive |  |
| FC(F)(F)C(=NOCC1OCCO1)c1ccc(Cl)cc1 | inactive |  |
| CC(C)c1ccc(C#N)cc1 | inactive |  |
| CCCCCCCCCCOC(C)=O | inactive |  |
| Cc1ccc2oc(=O)ccc2c1 | inactive |  |
| COC(=O)/C=C\C(=O)O | inactive |  |
| CCN(CC)c1ccc(C(=O)c2ccccc2C(=O)O)c(O)c1 | inactive |  |
| COc1ccc([C@@H]2CC(=O)c3c(O)cc(O[C@@H]4O[C@H](CO[C@@H]5O[C@@H](C)[C@H](O)[C@@H](O)[C@H]5O)[C@@H](O)[C@H](O)[C@H]4O)cc3O2)cc1OC | inactive |  |
| Clc1nc2ccccc2s1 | inactive |  |
| Nc1ccc(Cl)cc1Cl | inactive |  |
| C1=CCCC1 | inactive |  |
| Cc1cccc(OCCOc2cccc(C)c2)c1 | inactive |  |
| CCc1ccc2c(c1)C(=O)c1ccccc1C2=O | inactive |  |
| COc1cc(NC(=O)CC(C)=O)c(OC)cc1Cl | inactive |  |
| C=C(C)C(=O)OCCO | inactive |  |
| CC1=NN(c2cc(S(=O)(=O)O)ccc2Cl)C(=O)C1N=Nc1ccccc1 (stereo unspecified) | inactive |  |
| Cc1cc(C)c(C(=O)O)c(C)c1 |  | 33.7 µM (active) |

Molecular target: human Peroxisome Proliferator-activated Receptor delta (PPARd), PPARD (gene 5467) (UniProt Q03181)
Sequence (Q03181 whole entry, looked up): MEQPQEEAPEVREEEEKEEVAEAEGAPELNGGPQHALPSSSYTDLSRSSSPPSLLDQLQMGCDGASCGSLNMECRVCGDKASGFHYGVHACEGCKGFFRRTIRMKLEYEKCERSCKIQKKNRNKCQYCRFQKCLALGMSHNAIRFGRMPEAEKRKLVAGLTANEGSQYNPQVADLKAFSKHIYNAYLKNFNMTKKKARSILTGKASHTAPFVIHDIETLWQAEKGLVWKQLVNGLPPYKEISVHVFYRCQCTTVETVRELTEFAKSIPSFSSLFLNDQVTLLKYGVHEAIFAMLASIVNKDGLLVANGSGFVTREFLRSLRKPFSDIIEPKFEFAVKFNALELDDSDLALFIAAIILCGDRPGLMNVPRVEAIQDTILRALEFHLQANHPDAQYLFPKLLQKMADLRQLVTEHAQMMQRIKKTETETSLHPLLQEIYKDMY
Assay: ATG_PPARd_TRANS: Attagene TRANS-FACTORIAL HepG2 Assay for human Peroxisome Proliferator-activated Receptor delta (PPARd) (AID 2283002)
Conditions: not given
Procedure, shortened: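 Transient HepG2 transfection (multiple GAL4-UAS RTUs, chimeric receptor-Gal4); 24 h dosing; total RNA → oligo(dT) RT → PCR → 6-FAM primer extension → HpaI cut → CE. Positive direction vs DMSO.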

| SMILES | outcome |
| --- | --- |
| CC(C)(c1cc(Br)c(OCCO)c(Br)c1)c1cc(Br)c(OCCO)c(Br)c1 | inactive |
| CCCCC(CC)COC(=O)c1ccccc1O (stereo unspecified) | inactive |
| CC(C)C(=O)C(C)C | inactive |
| Cc1cc(C)c(C)cc1C | inactive |
| CCCCCCCCCCCCCCCC(=O)OCC | inactive |
| Cc1ccc(OC(=O)CC(C)C)cc1 | inactive |
| O=C(Cl)c1cc(C(=O)Cl)cc(C(=O)Cl)c1 | inactive |
| COc1ccc(NC(C)=O)cc1N | inactive |
| CCN(CC#N)c1cccc(C)c1 | inactive |
| CC1(C)O[C@@H]2C[C@H]3[C@@H]4C[C@H](F)C5=CC(=O)C=C[C@]5(C)[C@@]4(F)[C@@H](O)C[C@]3(C)[C@]2(C(=O)CO)O1 | inactive |
| CNC(=S)NN | inactive |
| C=C[Si](OC(C)=O)(OC(C)=O)OC(C)=O | inactive |
| C#CC1(O)CC[C@H]2[C@@H]3CCC4=CCCC[C@@H]4[C@H]3CC[C@@]21C (stereo partly specified) | inactive |
| CCOC(=O)N1CCC(=C2c3ccc(Cl)cc3CCc3cccnc32)CC1 | inactive |
| N[C@H]1C(O)O[C@H](CO)[C@H](O)[C@@H]1O (stereo partly specified) | inactive |
| CCO[Si](C)(OCC)OCC | inactive |
| CC(=O)Nc1ccc2c(c1)Cc1cc(NC(C)=O)ccc1-2 | inactive |
| C=CC=CC=CCCCCC | inactive |

Read-out: Intercellular Adhesion Molecule 1 (ICAM1), ICAM1 (gene 3383)
Assay: BSK_3C_ICAM1: BioMAP Diversity Plus: 3C Assay for Intercellular Adhesion Molecule 1 (ICAM1) Biomarker Activity (AID 2283003; active = hit-call score of the fitted dose curve at least 0.9, where 1 is the maximum; inactive = score below 0.9)
Conditions: primary human endothelial cells (HUVEC); actives raise or lower the signal
Procedure, shortened: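 Chemicals are dosed onto primary human umbilical vein endothelium (3C system). After 24 h, ICAM-1 is measured by ELISA, and responses are fitted bidirectionally relative to DMSO.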

| SMILES | AC50 | outcome |
| --- | --- | --- |
| CC(C)(c1cc(Br)c(OCCO)c(Br)c1)c1cc(Br)c(OCCO)c(Br)c1 | 28 µM (active) |  |
| CCCCC(CC)COC(=O)c1ccccc1O (stereo unspecified) |  | inactive |
| CC(C)C(=O)C(C)C |  | inactive |
| O=C(Cl)c1cc(C(=O)Cl)cc(C(=O)Cl)c1 | 12.7 µM (active) |  |
| C=C[Si](OC(C)=O)(OC(C)=O)OC(C)=O |  | inactive |
| C#CC1(O)CC[C@H]2[C@@H]3CCC4=CCCC[C@@H]4[C@H]3CC[C@@]21C (stereo partly specified) | 10.7 µM (active) |  |
| CCO[Si](C)(OCC)OCC |  | inactive |
| C=CC=CC=CCCCCC |  | inactive |

Molecular target: human Retinoic Acid Receptor beta (RARb), RARB (gene 5915) (UniProt P10826)
Sequence (P10826 whole entry, looked up): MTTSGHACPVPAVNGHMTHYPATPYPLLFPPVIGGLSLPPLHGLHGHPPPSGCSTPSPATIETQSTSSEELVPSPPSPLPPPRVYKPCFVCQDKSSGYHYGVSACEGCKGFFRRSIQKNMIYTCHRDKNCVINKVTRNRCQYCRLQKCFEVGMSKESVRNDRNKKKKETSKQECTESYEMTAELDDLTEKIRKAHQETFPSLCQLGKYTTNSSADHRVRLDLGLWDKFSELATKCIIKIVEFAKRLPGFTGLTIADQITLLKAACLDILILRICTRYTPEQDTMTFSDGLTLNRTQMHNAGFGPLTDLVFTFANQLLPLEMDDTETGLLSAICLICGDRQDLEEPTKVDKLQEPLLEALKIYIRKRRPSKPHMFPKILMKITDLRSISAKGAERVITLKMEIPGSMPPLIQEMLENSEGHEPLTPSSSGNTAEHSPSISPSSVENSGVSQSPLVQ
Assay: ATG_RARb_TRANS: Attagene TRANS-FACTORIAL HepG2 Assay for human Retinoic Acid Receptor beta (AID 2283004)
Conditions: not given
Procedure, shortened: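 Transient transfection of HepG2 with multiple reporter units → chemical dosing, 24 h → total RNA isolation → RT with oligo(dT) → reporter-specific PCR, 6-FAM primer extension, HpaI digest → capillary electrophoresis. Positive direction vs DMSO control.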

| SMILES | outcome |
| --- | --- |
| CC(C)(c1cc(Br)c(OCCO)c(Br)c1)c1cc(Br)c(OCCO)c(Br)c1 | inactive |
| CCCCC(CC)COC(=O)c1ccccc1O (stereo unspecified) | inactive |
| CCCCCCCCCCCCCCCC(=O)OCC | inactive |
| CCN(CC#N)c1cccc(C)c1 | inactive |
| CNC(=S)NN | inactive |
| C#CC1(O)CC[C@H]2[C@@H]3CCC4=CCCC[C@@H]4[C@H]3CC[C@@]21C (stereo partly specified) | inactive |

Molecular target: Retinoic acid receptor alpha (Homo sapiens) (UniProt P10276)
Sequence (P10276 whole entry, looked up): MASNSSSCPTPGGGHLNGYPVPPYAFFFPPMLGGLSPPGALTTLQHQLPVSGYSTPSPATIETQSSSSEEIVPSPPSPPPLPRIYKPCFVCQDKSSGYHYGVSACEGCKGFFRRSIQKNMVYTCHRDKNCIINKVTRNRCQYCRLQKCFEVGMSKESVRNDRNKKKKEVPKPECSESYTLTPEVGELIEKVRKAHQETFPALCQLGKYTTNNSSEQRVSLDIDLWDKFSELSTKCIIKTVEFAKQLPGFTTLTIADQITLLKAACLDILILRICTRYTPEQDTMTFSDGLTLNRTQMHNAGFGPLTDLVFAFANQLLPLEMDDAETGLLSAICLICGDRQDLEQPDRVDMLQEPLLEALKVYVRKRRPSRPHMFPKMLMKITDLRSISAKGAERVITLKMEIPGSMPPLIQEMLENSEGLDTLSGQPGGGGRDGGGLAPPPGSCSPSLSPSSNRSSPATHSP
Assay: ATG_RARa_TRANS: Attagene TRANS-FACTORIAL HepG2 Assay for human Retinoic Acid Receptor alpha (RARa) (AID 2283005)
Conditions: not given
Procedure, shortened: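 Reporter transcripts, measured by RT-PCR with fluorescent labeling and capillary electrophoresis after 24 h dosing, reflect activity of an exogenous human RARa–GAL4 fusion in transiently transfected HepG2. Fitted for increase relative to DMSO.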

| SMILES | outcome |
| --- | --- |
| CC(C)(c1cc(Br)c(OCCO)c(Br)c1)c1cc(Br)c(OCCO)c(Br)c1 | inactive |
| CCCCC(CC)COC(=O)c1ccccc1O (stereo unspecified) | inactive |
| CCCCCCCCCCCCCCCC(=O)OCC | inactive |
| CNC(=S)NN | inactive |
| C=C[Si](OC(C)=O)(OC(C)=O)OC(C)=O | inactive |

Read-out: not listed separately
Assay: BSK_3C_Proliferation: Cell Proliferation Assessment in the BioMAP Diversity Plus: 3C Assay (AID 2283006; active = hit-call score of the fitted dose curve at least 0.9, where 1 is the maximum; inactive = score below 0.9;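 for AC50: potency may reflect either rise or fall in cell number versus DMSO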)
Conditions: primary human endothelial cells (HUVEC)
Procedure, shortened: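 Cells (human umbilical vein endothelial, sub-confluent) receive test chemical; after 48 h they are fixed in 10% trichloroacetic acid, stained with 0.1% SRB and read at 560 nm. Activity is referenced to DMSO, fitting increases and decreases.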

| SMILES | AC50 | outcome |
| --- | --- | --- |
| CC(C)(c1cc(Br)c(OCCO)c(Br)c1)c1cc(Br)c(OCCO)c(Br)c1 | 11.9 µM (active) |  |
| CCCCC(CC)COC(=O)c1ccccc1O (stereo unspecified) | 17.3 µM (active) |  |
| CC(C)C(=O)C(C)C |  | inactive |
| O=C(Cl)c1cc(C(=O)Cl)cc(C(=O)Cl)c1 | 6.87 µM (active) |  |
| C=C[Si](OC(C)=O)(OC(C)=O)OC(C)=O |  | inactive |
| C#CC1(O)CC[C@H]2[C@@H]3CCC4=CCCC[C@@H]4[C@H]3CC[C@@]21C (stereo partly specified) | 11 µM (active) |  |
| CCO[Si](C)(OCC)OCC |  | inactive |
| C=CC=CC=CCCCCC |  | inactive |

Molecular target: Peroxisome proliferator-activated receptor gamma (Homo sapiens) (UniProt P37231)
Sequence (P37231 whole entry, looked up): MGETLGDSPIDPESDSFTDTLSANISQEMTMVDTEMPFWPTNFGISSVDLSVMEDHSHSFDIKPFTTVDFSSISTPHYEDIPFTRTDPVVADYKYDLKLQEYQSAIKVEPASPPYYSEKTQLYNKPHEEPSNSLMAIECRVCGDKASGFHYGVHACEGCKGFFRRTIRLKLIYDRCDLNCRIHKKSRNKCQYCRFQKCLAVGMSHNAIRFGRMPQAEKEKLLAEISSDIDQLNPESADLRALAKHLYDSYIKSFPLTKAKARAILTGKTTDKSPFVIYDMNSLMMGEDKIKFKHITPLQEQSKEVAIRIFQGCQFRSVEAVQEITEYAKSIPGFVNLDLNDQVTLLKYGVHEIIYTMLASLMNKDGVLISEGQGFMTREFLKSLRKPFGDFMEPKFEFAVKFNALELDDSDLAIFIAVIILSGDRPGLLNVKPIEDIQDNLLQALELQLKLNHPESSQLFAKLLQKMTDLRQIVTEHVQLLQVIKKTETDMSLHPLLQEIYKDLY
Assay: ATG_PPARg_TRANS: Attagene TRANS-FACTORIAL HepG2 Assay for human Peroxisome Proliferator-activated Receptor-gamma (PPARg) (AID 2283007)
Conditions: not given
Procedure, shortened: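 Human hepatoma HepG2, transient MRTU transfection, 24 h treatment. mRNA reporter signal by RT-PCR plus capillary electrophoresis, fluorescence detection; fitted for increase over DMSO negative control.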

| SMILES | AC50 | outcome |
| --- | --- | --- |
| CC1=Nc2ccc3ccccc3c2C1(C)C | 40.5 µM (active) |  |
| O=C(O)CCCCCCCCCC(=O)O |  | inactive |
| CC(C)(c1cc(Br)c(OCCO)c(Br)c1)c1cc(Br)c(OCCO)c(Br)c1 | 2.78 µM (active) |  |
| CCCCC(CC)COC(=O)c1ccccc1O (stereo unspecified) |  | inactive |
| CC(C)C(=O)C(C)C | 6.38 µM (active) |  |
| COC(=O)c1ccc2cc(C(=O)OC)ccc2c1 | 26.3 µM (active) |  |
| FC(F)(F)C(=NOCC1OCCO1)c1ccc(Cl)cc1 |  | inactive |
| O=C(Cl)c1cc(C(=O)Cl)cc(C(=O)Cl)c1 |  | inactive |
| CCN(CC#N)c1cccc(C)c1 |  | inactive |
| CCCCCCCCCCOC(C)=O |  | inactive |
| COC(=O)/C=C\C(=O)O | 35.2 µM (active) |  |
| COc1ccc([C@@H]2CC(=O)c3c(O)cc(O[C@@H]4O[C@H](CO[C@@H]5O[C@@H](C)[C@H](O)[C@@H](O)[C@H]5O)[C@@H](O)[C@H](O)[C@H]4O)cc3O2)cc1OC |  | inactive |
| Clc1nc2ccccc2s1 |  | inactive |
| C#CC1(O)CC[C@H]2[C@@H]3CCC4=CCCC[C@@H]4[C@H]3CC[C@@]21C (stereo partly specified) |  | inactive |
| CCc1ccc2c(c1)C(=O)c1ccccc1C2=O | 24.3 µM (active) |  |
| COc1cc(NC(=O)CC(C)=O)c(OC)cc1Cl |  | inactive |
| C=C(C)C(=O)OCCO |  | inactive |
| CC1=NN(c2cc(S(=O)(=O)O)ccc2Cl)C(=O)C1N=Nc1ccccc1 (stereo unspecified) |  | inactive |
| Cc1cc(C)c(C(=O)O)c(C)c1 |  | inactive |
| C=CC=CC=CCCCCC | 6.66 µM (active) |  |

Source: PubChem BioAssay (EPA / NIEHS)
